Several values for one entry are separate records, joined by “and”; a condition that tells them apart may be missing. Equal values may be shown once. Inconclusive results are not listed. Some compounds were tested as several samples or in several runs, with calls that do not always agree. Activity calls are given as the source filed them. Unless noted, calls follow the shape of the dose curve; as a rule, active = well fitted curve in the direction sought with a large enough effect in the repeat runs; inconclusive = weak or mixed curves; inactive = no such curve, though single readings can be large; an effect the other way counts as inactive or inconclusive.
Columns and labels:
[1] = qHTS assay to identify small molecule antagonists of the estrogen related receptor (ERR) signaling pathway from Tox21 library - cell viability counter screen (AID 1224834); also: nearly all actives have a fitted effect of over 30% in size
Summary of the method: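 CellTiter-Fluor fluorescence, read after 30 min at 37 C, measures viability of ERR cells. Cells plated at 2,000/well and incubated 6 h before pin-tool compound addition, then exposed 17.5 hours at 37 C.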

[2] = target: Luciferin 4-monooxygenase (Photinus pyralis) (UniProt P08659); test: qHTS assay to identify small molecule inhibitors of firefly luciferase (AID 1224835); also: nearly all actives have a fitted effect of over 25% in size
Summary of the method: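 Biochemical qHTS: compounds run as interplate titrations against purified firefly enzyme, with D-luciferin and ATP each at its KM concentration. Light output recorded by CCD imaging.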

[3] = qHTS assay to identify small molecule agonists of the constitutive androstane receptor (CAR) signaling pathway - cell viability counter screen (AID 1224836); also: nearly all actives have a fitted effect of over 45% in size
Summary of the method: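 HepG2 cells stably carrying hCAR and a CYP2B6-2.2kb reporter; 15-concentration compounds plus PK11195 (final 0.75 uM), 23 hr at 37 C/5% CO2. Viability read by CellTiter-Fluor fluorescence.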

[4] = qHTS assay to identify small molecule antagonists of the constitutive androstane receptor (CAR) signaling pathway - cell viability counter screen (AID 1224837); also: nearly all actives have a fitted effect of over 45% in size
Summary of the method: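 Cytotoxicity counter-screen: CellTiter-Fluor fluorescence after 23 h compound exposure (15-point qHTS) in double-stable HepG2-CYP2B6-hCAR cells, with 50 nM CITCO added.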

[5] = target: Nuclear receptor subfamily 1 group I member 3 (Homo sapiens) (UniProt Q14994); test: qHTS assay to identify small molecule agonists of the constitutive androstane receptor (CAR) signaling pathway (AID 1224839);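 also: HepG2 cells stably carrying human CAR and a CYP2B6 luciferase reporter; nearly all actives have a fitted effect of over 15% in size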
Summary of the method: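 HepG2 cells stably co-transfected with hCAR and a CYP2B6-2.2kb luciferase reporter; compounds at 15 concentrations with 0.75 uM PK11195 present. After 24 hr at 37 C, luciferase read by ONE-Glo luminescence.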

[6] = qHTS assay to identify small molecule antagonists of the estrogen related receptor signaling pathway with the pleiotropic PPARgamma coactivator (PGC) from Tox21 10K library - cell viability counter screen (AID 1224840; active = well fitted cell-killing curve with a large enough effect in the repeat runs, not every such curve was filed as active; also: nearly all actives have a fitted effect of over 40% in size)
Summary of the method: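 Counter-screen for cytotoxicity: after 17.5 h compound exposure at 37 C, CellTiter-Fluor reagent added to PGC/ERR cells for 30 min and fluorescence read. Cells were seeded at 2,000 per well 6 h before dosing.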

[7] = target: Thyrotropin receptor (Homo sapiens) (UniProt P16473); test: qHTS assay to identify small molecule agonists of the thyroid stimulating hormone receptor (TSHR) signaling pathway (AID 1224843; calls by dose curve; also: nearly all actives have a fitted effect of over 45% in size; also: potency is read from the fitted curve at half-maximal effect)
Summary of the method: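 HEK293/TSHR, 800 cells/well; cpd 30 min RT; add cAMP-d2 + anti-cAMP-cryptate, 1 h RT; fluorescence read on plate reader. 15-pt titration, n=3.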

[8] = qHTS assay to identify small molecule agonists of the hypoxia (HIF-1) signaling pathway - cell viability counter screen (AID 1224844; calls by dose curve; also: nearly all actives have a fitted effect of over 50% in size)
Summary of the method: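 Cytotoxicity measured by CellTiter-Glo ATP luminescence in the wells also read for beta-lactamase signal. Cells were HRE-bla ME-180 (2,000/well, 0.5% dialyzed FBS), exposed to compounds for 17 h at 37C.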

[9] = qHTS assay to identify small molecule agonists of H2AX (AID 1224845; active = well fitted activation curve with a large enough effect in the signal ratio in the repeat runs, not every such curve was filed as active; the % refers to the signal ratio)
Summary of the method: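 Wild-type CHO-K1 cells, plated overnight, exposed 3hr at 37C to 15 concentrations (0.76% DMSO final). Lysed, then HTRF anti-pH2AX (S139) cryptate and anti-H2AX-d2 antibodies, 24 hr room temperature; 665/620 nm emission read.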

[10] = qHTS assay to identify small molecule agonists of the hypoxia (HIF-1) signaling pathway (AID 1224846; active = well fitted activation curve with a large enough effect in the signal ratio in the repeat runs, not every such curve was filed as active; the % refers to the signal ratio)
Summary of the method: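 Compounds added to ME-180 cells carrying hypoxia-response-element beta-lactamase reporter (0.5% dialyzed FBS, 5 h preplating), 17 h at 37C; agonist activity detected by CCF4-AM B/G FRET read-out.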

[11] = qHTS assay to identify small molecule agonists of H2AX - cell viability counter screen (AID 1224847; calls by dose curve; also: nearly all actives have a fitted effect of over 30% in size; also: potency is read from the fitted curve at half-maximal effect)
Summary of the method: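 CHO-K1 cells plated overnight at 37C, then exposed 3 h at 37C to compounds at 15 concentrations (0.76% DMSO final). Viability by CellTiter-Glo luminescence after 30 min at room temperature.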

[12] = qHTS RealTime-Glo MT Cell Viability Assay in HepG2 cells - 24 hour (AID 1224867); also: nearly all actives have a fitted effect of over 50% in size
Summary of the method: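 HepG2 cells were seeded at 600 cells/well together with NanoLuc luciferase and a cell-permeant prosubstrate, preincubated 5 h at 37 C/5% CO2, then pin-dosed with compounds in DMSO. Nonlytic luminescence from viable cells was read at each time point.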

[13] = qHTS RealTime-Glo MT Cell Viability Assay in HEK293 cells - 32 hour (AID 1224868); also: nearly all actives have a fitted effect of over 50% in size; also: potency is read from the fitted curve at half-maximal effect
Summary of the method: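 HEK293 cells were seeded at 600 cells/well together with NanoLuc luciferase and cell-permeant prosubstrate, preincubated 5 h at 37 C/5% CO2, then given compound in DMSO by pintool. Luminescence from viable-cell prosubstrate reduction was read repeatedly over 40 h.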

[14] = A CellTox Green Cytotoxicity Assay to monitor cytotoxicity in HEK293 cells - 0 hour (AID 1224869); also: nearly all actives have a fitted effect of over 50% in size
Summary of the method: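 Fluorescence from a DNA-binding dye excluded by viable cells was measured repeatedly in the same HEK293 wells (600 cells/well) during continuous compound exposure at 37 C. Each assay gives one read point: 0, 8, 16, 24, 32 or 40 h.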

[15] = qHTS RealTime-Glo MT Cell Viability Assay in HepG2 cells - 40 hour (AID 1224870); also: nearly all actives have a fitted effect of over 50% in size
Summary of the method: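 HepG2 cells (600/well) mixed with RealTime-Glo MT reagent, settled 5 h at 37 C/5% CO2 before compound addition. Nonlytic NanoLuc luminescence from viable-cell prosubstrate reduction read repeatedly during 40 h treatment at 37 C.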

[16] = qHTS assay to identify small molecule antagonists of the estrogen related receptor signaling pathway with the pleiotropic PPARgamma coactivator (PGC) from Tox21 10K library (AID 1224841; call rule not given here)
Summary of the method: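 Luminescence (One-Glo, 30 min at room temperature) after 18 h compound treatment at 37 C of PGC/ERR reporter cells plated at 2,000 cells/well and settled 6 h beforehand.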

[17] = qHTS assay to identify small molecule agonists of the estrogen related receptor signaling pathway with the pleiotropic PPARgamma coactivator (PGC) from Tox21 10K library (AID 1224842); also: nearly all actives have a fitted effect of over 15% in size
Summary of the method: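 PGC/ERR reporter cell line, 2,000 cells per well, incubated 6 h at 37 C before 23 nL compound in DMSO was added. After 18 h at 37 C, One-Glo luminescence read following 30 min at room temperature.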

[18] = qHTS assay to identify small molecule antagonists of the estrogen related receptor (ERR) signaling pathway from Tox21 library (AID 1224848); also: nearly all actives have a fitted effect of over 50% in size
Summary of the method: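 Compounds dissolved in DMSO are pin-transferred onto ERR reporter cells (2,000 per well) that have settled for 6 h at 37 C. Plates then incubate 18 h at 37 C before ONE-Glo luciferase reagent and a luminescence read 30 min later.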

[19] = qHTS assay to identify small molecule agonists of the estrogen related receptor (ERR) signaling pathway from Tox21 library (AID 1224849; calls by dose curve; also: nearly all actives have a fitted effect of over 15% in size); conditions: ERR reporter cell line, ONE-Glo luciferase, 18 h; at 92.4 µM (top of the series) unless noted
Summary of the method: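 Luminescent agonist read-out (One-Glo, 30-minute room-temperature incubation) following 18-hour compound treatment at 37 C of the ERR cell line, which had been plated 6 hours before dosing.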
% is scaled to controls: 0 for no effect and ±100 for the full control effect.

Sequence of Thyrotropin receptor (Homo sapiens) (P16473 whole entry, looked up): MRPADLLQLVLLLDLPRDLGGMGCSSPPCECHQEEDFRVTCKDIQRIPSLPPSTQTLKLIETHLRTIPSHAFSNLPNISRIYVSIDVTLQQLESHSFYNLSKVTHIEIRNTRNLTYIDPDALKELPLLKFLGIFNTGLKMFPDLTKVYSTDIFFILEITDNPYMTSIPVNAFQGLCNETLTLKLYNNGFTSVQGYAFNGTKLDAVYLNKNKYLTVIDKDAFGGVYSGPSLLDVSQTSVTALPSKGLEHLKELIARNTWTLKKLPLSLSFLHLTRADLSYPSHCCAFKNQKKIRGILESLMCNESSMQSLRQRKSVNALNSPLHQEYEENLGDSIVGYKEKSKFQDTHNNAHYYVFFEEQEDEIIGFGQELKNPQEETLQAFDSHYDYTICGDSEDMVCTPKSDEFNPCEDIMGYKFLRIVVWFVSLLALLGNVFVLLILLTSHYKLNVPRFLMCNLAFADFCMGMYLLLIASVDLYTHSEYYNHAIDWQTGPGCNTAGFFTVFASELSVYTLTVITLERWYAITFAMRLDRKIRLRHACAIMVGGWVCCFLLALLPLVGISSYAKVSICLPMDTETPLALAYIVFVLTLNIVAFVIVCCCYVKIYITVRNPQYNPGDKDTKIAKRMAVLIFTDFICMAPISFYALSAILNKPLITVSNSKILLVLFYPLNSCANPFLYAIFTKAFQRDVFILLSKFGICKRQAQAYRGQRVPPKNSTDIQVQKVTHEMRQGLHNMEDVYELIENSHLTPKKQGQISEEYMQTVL
Sequence of Luciferin 4-monooxygenase (Photinus pyralis) (P08659 whole entry, looked up): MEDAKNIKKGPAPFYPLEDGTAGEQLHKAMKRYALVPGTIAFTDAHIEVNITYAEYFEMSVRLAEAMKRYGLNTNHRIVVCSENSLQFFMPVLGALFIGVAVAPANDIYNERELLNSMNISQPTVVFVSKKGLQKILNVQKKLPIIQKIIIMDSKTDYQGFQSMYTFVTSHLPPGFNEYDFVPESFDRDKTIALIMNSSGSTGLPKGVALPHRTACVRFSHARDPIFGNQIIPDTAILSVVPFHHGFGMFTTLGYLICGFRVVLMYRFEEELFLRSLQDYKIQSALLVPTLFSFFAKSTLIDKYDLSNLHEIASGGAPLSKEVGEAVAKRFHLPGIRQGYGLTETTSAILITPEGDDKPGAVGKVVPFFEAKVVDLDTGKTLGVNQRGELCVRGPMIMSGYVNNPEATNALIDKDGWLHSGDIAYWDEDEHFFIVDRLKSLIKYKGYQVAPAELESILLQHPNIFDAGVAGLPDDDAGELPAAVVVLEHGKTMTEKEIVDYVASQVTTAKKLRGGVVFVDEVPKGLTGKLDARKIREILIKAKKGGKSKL
Sequence of Nuclear receptor subfamily 1 group I member 3 (Homo sapiens) (Q14994 whole entry, looked up): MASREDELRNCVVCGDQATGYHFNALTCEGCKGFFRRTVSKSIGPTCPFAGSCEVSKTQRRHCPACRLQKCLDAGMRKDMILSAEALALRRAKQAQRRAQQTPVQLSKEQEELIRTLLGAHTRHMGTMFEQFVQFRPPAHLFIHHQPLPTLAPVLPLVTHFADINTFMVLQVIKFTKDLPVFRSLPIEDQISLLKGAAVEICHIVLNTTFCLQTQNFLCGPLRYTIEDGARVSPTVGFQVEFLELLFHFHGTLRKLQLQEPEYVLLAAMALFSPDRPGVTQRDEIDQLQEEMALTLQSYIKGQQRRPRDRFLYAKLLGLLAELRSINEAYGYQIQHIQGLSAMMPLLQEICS

C[N+]1(C)CCCCC1
inactive: Potency [1] | Potency [2] | Potency [3] | Potency [4] | Potency [5] | Potency [6] | Potency [7] | Potency [8] | outcome [9] | outcome [10] | Potency [11] | Potency [12] | Potency [13] | outcome [14] | Potency [15]

COc1cc(CC(C)N)cc(OC)c1OC (stereo not drawn)
inactive: Potency [1] | Potency [2] | Potency [3] | Potency [4] | Potency [5] | Potency [6] | Potency [16] | Potency [17] | Potency [8] | outcome [9] | outcome [10] | Potency [11] | Potency [18] | activity change, positive = activation [19] 12.1% | Potency [12] | Potency [13] | outcome [14] | Potency [15]

CC(C)(C)C(=O)Cl
inactive: Potency [1] | Potency [2] | Potency [3] | Potency [4] | Potency [5] | Potency [6] | Potency [7] | Potency [8] | outcome [9] | outcome [10] | Potency [11] | Potency [12] | Potency [13] | outcome [14] | Potency [15]

CC[C@@H](CO)NC(=O)[C@@H]1C=C2c3cccc4c3c(cn4C)C[C@H]2N(C)C1
inactive: Potency [1] | Potency [2] | Potency [3] | Potency [4] | Potency [5] | Potency [6] | Potency [16] | Potency [17] | Potency [8] | outcome [9] | outcome [10] | Potency [11] | Potency [18] | activity change, positive = activation [19] 0.637% [at 42.5 µM] | Potency [12] | Potency [13] | outcome [14] | Potency [15]

NC(=O)CS(=O)C(c1ccccc1)c1ccccc1 (stereo not drawn)
inactive: Potency [1] | Potency [2] | Potency [3] | Potency [4] | Potency [5] | Potency [6] | Potency [16] | Potency [17] | Potency [7] | Potency [8] | outcome [9] | outcome [10] | Potency [11] | Potency [18] | activity change, positive = activation [19] 9.38% [at 42.5 µM] | Potency [12] | Potency [13] | outcome [14] | Potency [15]

ClC1=C(Cl)C2(Cl)C(CBr)CC1(Cl)C2(Cl)Cl (stereo not drawn)
active: Potency [7] 4.33 µM and 10.6 µM
113 µM (active) and inactive: Potency [11]
inactive: Potency [1] | Potency [2] | Potency [3] | Potency [4] | Potency [6] | Potency [8] | outcome [9] | outcome [10] | Potency [12] | outcome [14] | Potency [15]
49 µM (active) and inactive: Potency [13]

CCCCOC(C)=O
inactive: Potency [1] | Potency [2] | Potency [3] | Potency [4] | Potency [6] | Potency [7] | Potency [8] | outcome [9] | outcome [10] | Potency [11] | Potency [12] | Potency [13] | outcome [14] | Potency [15]

CCCOC(=O)Cc1ccc(OCC(=O)N(CC)CC)c(OC)c1
inactive: Potency [1] | Potency [2] | Potency [3] | Potency [4] | Potency [6] | Potency [7] | Potency [8] | outcome [9] | outcome [10] | Potency [11] | Potency [12] | Potency [13] | outcome [14] | Potency [15]

O=c1[nH]oc2c1CCNC2
inactive: Potency [1] | Potency [2] | Potency [3] | Potency [4] | Potency [6] | Potency [16] | Potency [17] | Potency [7] | Potency [8] | outcome [9] | Potency [11] | Potency [18] | activity change, positive = activation [19] 0.599% [at 42.5 µM] | Potency [12] | Potency [13] | outcome [14] | Potency [15]

O=P(O)(O)CN(CP(=O)(O)O)CP(=O)(O)O
inactive: Potency [1] | Potency [2] | Potency [3] | Potency [4] | Potency [6] | Potency [7] | Potency [8] | outcome [9] | outcome [10] | Potency [11] | Potency [12] | cytotoxicity [14] 9.86% [at 15.8 µM] | Potency [15]

NC(=O)OCCCc1ccccc1
inactive: Potency [1] | Potency [2] | Potency [3] | Potency [4] | Potency [6] | Potency [7] | Potency [8] | outcome [9] | outcome [10] | Potency [11] | Potency [12] | Potency [13] | outcome [14] | Potency [15]

CC[C@@H](CO)NC(=O)[C@@H]1C=C2c3cccc4[nH]cc(c34)C[C@H]2N(C)C1
inactive: Potency [1] | Potency [2] | Potency [3] | Potency [4] | Potency [6] | Potency [16] | Potency [17] | Potency [7] | Potency [8] | outcome [9] | outcome [10] | Potency [11] | Potency [18] | activity change, positive = activation [19] -0.565% [at 42.5 µM] | Potency [12] | Potency [13] | outcome [14] | Potency [15]

COC1=CC(=O)O[C@@H](/C=C/c2ccccc2)C1
inactive: Potency [1] | Potency [2] | Potency [3] | Potency [4] | Potency [6] | Potency [16] | Potency [7] | Potency [8] | Potency [11] | Potency [18] | activity change, positive = activation [19] 12.9% | Potency [12] | Potency [13] | outcome [14] | Potency [15]

NCCOS(=O)(=O)O
inactive: Potency [1] | Potency [2] | Potency [3] | Potency [4] | Potency [6] | Potency [7] | Potency [8] | outcome [10] | Potency [11] | Potency [12] | Potency [13] | outcome [14] | Potency [15]

CCC1(c2cccc(O)c2)CCCCN(C)C1 (stereo not drawn)
inactive: Potency [1] | Potency [2] | Potency [3] | Potency [4] | Potency [6] | Potency [7] | Potency [8] | outcome [9] | Potency [11] | Potency [12] | Potency [13] | outcome [14] | Potency [15]

CCOC(=O)N(C)N=O
inactive: Potency [1] | Potency [2] | Potency [3] | Potency [4] | Potency [6] | Potency [16] | Potency [17] | Potency [7] | Potency [8] | outcome [9] | outcome [10] | Potency [11] | Potency [18] | activity change, positive = activation [19] -2.98% | Potency [12] | Potency [13] | outcome [14] | Potency [15]

Source: PubChem BioAssay (Tox21)
